Structures are written as SMILES. Active and inactive are the calls of the source. Calls come from the whole dose curve; as a rule, active = well fitted curve in the direction sought with a large enough effect; inconclusive = small, poorly fitted or top-dose-only effect, or another doubt; inactive = no such curve, though single readings can be large or run the other way.

The test in a line: qHTS Counterscreen for compound interference against the NCATS DSHEA and TCM libraries (AID 1919978).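 Note: compounds preincubated with 1 µM D-luciferin or buffer before detection reagent; % of control where 0% means no effect.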 The following applies: firefly luciferase detection reagent interference, luminescence. From the text:
PI: Anton Simeonov Ph.D. Assay Development and Screening Technology Laboratory (ADST) National Center for Advancing Translational Sciences (NCATS), Rockville, MD National Institute of Health (NIH), Bethesda, Maryland Dietary Supplements and Natural Products have minor oversight of their safety and efficacy. We assembled a collection of Dietary Supplements and Natural Products (DSNP) as well as Traditional Chinese Medicinal (TCM) Plant extracts, which were screened against an in vitro panel of assays, including a liver cytochrome p450 enzyme panel, CAR/PXR signaling pathways, and P-gp transporter assays, to assess their activity. This pipeline facilitated the interrogation of Natural Product-Drug Interaction (NaPDI) through prominent metabolizing pathways. In addition, we compared the activity profiles of the DSNP/TCM substances with those of an approved drug collection. Many of the approved drugs have well-annotated mechanisms of action (MOA) while the MOAs for most of the DSNP and TCM samples remain unknown. Based on the premise that compounds with similar activity profiles tend to share similar targets or MOA, we clustered the library activity profiles to identify overlap with the NCATS Pharmaceutical Collection to predict the MOAs of the DSNP/TCM substances. Overall, we highlight four significant bioactivity profiles (measured by p-values) as examples of this prediction. To assess broad cytotoxicity, we employed screening against a HepG2 cell line. In addition, transporter-mediated drug interactions are utilized in the characterization of DDIs using a P-glycoprotein (P-gp) assays. To profile potential P-gp activity, a differential cell viability was measured against two cell lines: a parental KB-3-1 human cervical adenocarcinoma cell line and the drug-resistant subline KB-8-5-11 that overexpresses P-gp. […] To this end, we profiled both collections for potential CAR and/or PXR activity, employing a previously published 1536-well qHTS assay. […] Reference: [1] Lee TD, et al. A High-Throughput Screen of a Library of Therapeutics Identifies Cytotoxic Substrates of P-glycoprotein. Mol Pharmacol. Nov 2019;96(5):629-640. doi:10.1124/mol.119.115964
PROTOCOL TABLE (as described by Inglese J, Shamu CE and Guy RK. 2007) SEQUENCE No. (e.g., 1, 2, 3, etc.); […] (e.g., Cells, Incubation, Reagent, etc.); VALUE; DESCRIPTION. 1; Reagent; 4 uL; D-luciferin or buffer only, white solid-bottom Greiner plate. 2; Compounds and control; 16 nL; Kalypsis pintool (Wako USA). 3; Incubation; 15 min; room temperature. 4; Reagent; 4 uL; luciferin detection reagent. 5; Centrifuge; 1000 RPM; 15 sec. 6; Incubation; 30 min; room temperature. 7; Read; Luminescence; ViewLux plate reader. NOTES (numbers refer to Sequence numbers above) 1. To account for detection kit artifacts, compounds were counter-screened for interferences using previously described methods. Briefly, 4 uL of D-luciferin (final concentration 1 uM) or buffer (100 mM potassium phosphate) were dispensed into a 1536-well white solid-bottom medium binding plate. 2-3. Compounds (final concentration of 19.5 nM to 39.8 uM) and intraplate control PTC124 (final concentration range: 1.2 nM to 39.8 uM) were transferred (16 nL) via pintool (Wako Automation) and incubated (RT) for 15 min. 4-6. Next, 4 uL of reconstituted luciferin detection reagent was dispensed, and samples were centrifuged for 15 s at 1000 rpm and incubated (RT) for 30 min. 7. Plates were then read for luminescence intensity on a ViewLux detector. REFERENCES: [1] Inglese J, Shamu CE and Guy RK, Reporting data from high throughput screening of small molecule libraries, Nature Chemical Biology, 2007, 3(8): 438-441. doi.org/10.1038/nchembio0807-438. Auld DS, Southall NT, Jadhav A, Johnson RL, Diller DJ, Simeonov A, Austin CP, Inglese J. Characterization of chemical libraries for luciferase inhibitory activity. J Med Chem. 2008 Apr 24;51(8):2372-86. doi: 10.1021/jm701302v. Epub 2008 Mar 26. PMID: 18363348.
Background: qHTS replaces the single test concentration by a dilution series.
Turning to `CCCCCCCC/C=C/CCCCCCCCCC(=O)O`, the max response was -1.3% (inactive).

Regarding `CCCCCC/C=C\CCCCCCCC(=O)O`, the max response was 0.217% (inactive).

As for `C=CCc1ccc(OC)c(OC)c1`, the max response was -1.2% (inactive).

In the case of `CCCCCCCCCCCCCC(=O)O`, the max response is -1.78% (inactive).

Take `CCCCCCCCC[C@@H](O)CC(=O)CCc1ccc(O)c(OC)c1`: the max response was 2.63% (inactive).

As for `OCC1=C[C@@H](O)[C@@H]2C=CO[C@@H](OC3O[C@H](CO)[C@@H](O)[C@H](O)[C@H]3O)[C@H]12` (stereo not given in full), the max response was 1.01% (inactive).

For the compound `COc1ccc(-c2coc3cc(O[C@@H]4O[C@H](CO)[C@@H](O)[C@H](O)[C@H]4O)ccc3c2=O)cc1`, the max response is 3.05% (inactive).

For `CC1(C)CC[C@]2(C(=O)O)CC[C@]3(C)C(=CCC4[C@@]5(C)CC[C@@H](O)C(C)(C)C5CC[C@]43C)C2C1` (stereo not given in full), the max response is -3.58% (inactive).

With `COc1ccc(/C=C/c2cc(OC)cc(=O)o2)cc1`, the max response is 0.752% (inactive).

For the compound `CC(=O)OC/C=C/c1ccccc1`, the max response is 3.54% (inactive).

For the compound `CCCCCCCC/C=C\CCCCCCCCCCCCCC(=O)O`, the max response is -2.19% (inactive).

On to `CCCCCCCCCCCCCC(=O)OCC(O)CO` (stereo not given), for which the max response was 2.98% (inactive).

Consider `CCCCCC/C=C/CCCCCCCCCC(=O)O`, for which the max response is 3.83% (inactive).

For `CC(C)=CCCC(C)(OC1OC(COC2OC(CO)C(O)C2O)C(O)C(O)C1O)C1CCC2(C)C1C(O)CC1C3(C)CCC(OC4OC(CO)C(O)C(O)C4OC4OC(CO)C(O)C(O)C4O)C(C)(C)C3CCC12C` (stereo not given), the max response is 2.08% (inactive).

Regarding `CC1=C2[C@H](/C=C(\C)C(=O)O)CC[C@@H](C)[C@H]2CC1`, the max response was 1.69% (inactive).

`Cc1ncc(COP(=O)(O)O)c(C)c1O`: the max response was -1.84% (inactive).

For `CCCCCC(=O)O`, the max response was -1.64% (inactive).

In the case of `C=C1C[C@@]23CC[C@H]4[C@@](C)(CCC[C@@]4(C)C(=O)O[C@@H]4O[C@H](CO)[C@@H](O)[C@H](O)[C@H]4O)[C@@H]2CC[C@]1(O[C@@H]1O[C@H](CO)[C@@H](O)[C@H](O[C@@H]2O[C@H](CO)[C@@H](O)[C@H](O)[C@H]2O)[C@H]1O[C@@H]1O[C@@H](C)[C@H](O)[C@@H](O)[C@H]1O)C3`, the max response was 2.19% (inactive).

As for `O=c1c(O[C@@H]2O[C@H](CO)[C@H](O)[C@H](O)[C@H]2O)c(-c2ccc(O)c(O)c2)oc2cc(O)cc(O)c12`, the max response is 1.88% (inactive).

Turning to `CCCCCCC/C=C/C(=O)CCc1ccc(O)c(OC)c1`, the max response was 6.04% (inactive).

Turning to `C=C(C)C(CC=C(C)C)CC12CC(CC=C(C)C)C(C)(C)C(CC=C(C)C)(C(=O)/C(=C(\O)c3ccc(O)c(O)c3)C1=O)C2=O` (stereo not given), the max response is 3.47% (inactive).

For `C[C@@H]1CC[C@]2(C)CC[C@]3(C)C(=CC(=O)C4[C@@]5(C)CC[C@@H](O)[C@](C)(C(=O)O)C5CC[C@]43C)C2[C@H]1C` (stereo not given in full), the max response is 2.52% (inactive).

As to `CC(C)(O)[C@@H]1CC[C@](C)([C@H]2[C@@H](O)C[C@@]3(C)[C@@H]4C[C@H](O)[C@H]5C(C)(C)[C@@H](O[C@@H]6OC[C@@H](O)[C@H](O)[C@H]6O[C@@H]6O[C@H](CO)[C@@H](O)[C@H](O)[C@H]6O)CC[C@@]56C[C@@]46CC[C@]23C)O1`, the max response was 4.11% (inactive).

For `C=CC(=C)CCC=C(C)C`, the max response is 1.58% (inactive).

For the compound `O[C@@H]1[C@@H](O)[C@H](OC/C=C/c2ccccc2)O[C@H](CO[C@@H]2OC[C@H](O)[C@H](O)[C@H]2O)[C@H]1O`, the max response was 4.06% (inactive).

Take `CC1(C)CC[C@]2(C(=O)O)CC[C@]3(C)C(=CCC4[C@@]5(C)CC[C@H](O)[C@@](C)(CO)C5CC[C@]43C)[C@H]2C1` (stereo not given in full): the max response is -0.0807% (inactive).

As to `C[C@@H]1O[C@@H](OC[C@H]2OC(Oc3c(-c4ccc(O)c(O)c4)oc4cc(O)cc(O)c4c3=O)[C@H](O)[C@@H](O)[C@@H]2O)[C@H](O)[C@H](O)[C@H]1O` (stereo not given in full), the max response is -2.59% (inactive).

Regarding `CC(C)=CCC[C@](C)(OC1OC(COC2OCC(O)C(O)C2O)C(O)C(O)C1O)[C@H]1CC[C@]2(C)[C@@H]1[C@H](O)C[C@@H]1[C@@]3(C)CC[C@H](OC4OC(CO)C(O)C(O)C4OC4OC(CO)C(O)C(O)C4O)C(C)(C)[C@@H]3CC[C@]12C` (stereo not given in full), the max response is 4.44% (inactive).

In the case of `CC1(C)C2CCC1(C)C(O)C2` (stereo not given), the max response is 1.58% (inactive).

For the compound `Oc1cc(O)c2c(c1)O[C@@H](c1cc(O)c(O)c(O)c1)[C@H](O)C2`, the max response is -5.21% (inactive).

On to `O=C(O)c1ccccc1`, for which the max response is -0.483% (inactive).

`O=C(OC[C@H]1O[C@@H](OC(=O)c2cc(O)c(O)c(O)c2)[C@H](OC(=O)c2cc(O)c(O)c(O)c2)[C@@H](OC(=O)c2cc(O)c(O)c(O)c2)[C@@H]1O)c1cc(O)c(O)c(O)c1`: the max response is -2.07% (inactive).

For the compound `CC/C=C\C/C=C\C/C=C\C/C=C\CCCCC(=O)O`, the max response was -1.09% (inactive).

For the compound `COc1ccc(C(=O)O)cc1`, the max response was -1.54% (inactive).

With `COc1cc(-c2oc3cc(O)cc(O)c3c(=O)c2O)ccc1O`, the max response was -5.64% (inactive).

Consider `C=C1C[C@]23CC[C@H]4[C@@](C)(CCC[C@@]4(C)C(=O)O)[C@@H]2CC[C@@]1(O[C@@H]1O[C@H](CO)[C@@H](O)[C@H](O)[C@H]1O[C@@H]1O[C@H](CO)[C@@H](O)[C@H](O)[C@H]1O)C3`, for which the max response was -1.97% (inactive).

Regarding `COc1cc(/C=C/c2ccccc2)oc(=O)c1`, the max response was 2.93% (inactive).

Turning to `C=CC(C)(CCC=C(C)C)OC(C)=O` (stereo not given), the max response is -0.984% (inactive).

In the case of `O=C(O[C@@H]1Cc2c(O)cc(O)cc2O[C@@H]1c1ccc(O)c(O)c1)c1cc(O)c(O)c(O)c1`, the max response is 2.25% (inactive).

Take `CC12CC3(O)OC(O1)C1(COC(=O)c4ccc(O)cc4)C3CC21OC1OC(CO)C(O)C(O)C1O` (stereo not given): the max response was 4.47% (inactive).

For the origin of these results see PubChem BioAssay (NCATS).
